Sampled rows, rich in hits. Any-hit rate of the full collection: about 0.88%.
IL2 activator = activates IL-2 in a cell-based reporter assay; IL-2 activation reporter assay, cell-based qHTS; stimulated with anti-CD3/CD4/CD28 beads; in transgenic mouse T cells; activation, % (series mostly up to about 46 µM); hit rate 0.065% among 360,000; AID 652025; in the data active means activation above about 50%; inconclusive means mostly about 30% to 49%; further: 0% is about no effect
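Screening format: compound pinned onto unstimulated transgenic mouse T cells, 60 min incubation, then anti-CD3/anti-CD4/anti-CD28 bead stimulation for 18 hours at 37 degrees C, followed by EGFP and DsRed detection.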
TRHR enhancer = allosterically enhances the human TRH receptor; P34981; enhancement, % at 2 µM; TRHR cells, fluo-8 calcium fluorescence, EC20 TRH enhancement; hit rate 0.66% among 360,000; AID 493056; in the data active means enhancement above about 30%; further: 0% is about no effect
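TRHR-expressing cells loaded with fluo-8 calcium dye were read kinetically (ex 480/em 530) during compound addition, then stimulated with an EC20 of TRH (10 nM final). Enhancement of the Gq-mediated intracellular calcium response was scored.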
TRHR agonist = activates the human TRH receptor; P34981; TRHR cells, calcium flux fluo-8, FDSS agonist mode; activation, % at 2 µM; hit rate 0.18% among 360,000; in the data active means activation above about 30%; further: 0% is about no effect
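In this calcium-flux screen, cells bearing human TRHR are dye-loaded with fluo-8, baselined for 10 cycles, then exposed to library compounds; positive kinetic calcium responses during the agonist phase mark hits, with TRH as control.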
CBFb-RUNX1 inh = CBF-beta/RUNX1 interaction disruption. AID 1477. AlphaScreen CBFb-His/RUNX1-biotin binding, biochemical. Q01196+Q13951. 230,000 tested, under 10 active. Potency, µM (titrated, usually from 59.8 µM), for inactives: at the top dose activity, negative = inhibition, hits mostly inhibitors; further: % of control where 0% means no effect
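AlphaScreen binding: CBFb-His and RUNX1-biotin (30 nM each) preincubated 20 min, compound added for 15 min, then nickel and streptavidin beads for 90 min, all at room temperature. Disruption of the interaction by any mechanism counts as activity.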
Epigenetic derep = derepresses silenced GFP reporter in murine cells; hit rate 0.2% among 280,000; murine LDR cells, GFP reporter derepression, 30 h; Potency, µM (top dose mostly 53.9 µM), for inactives: at the top dose GFP activation, most hits filed as activators; further: potency means the concentration at half of the fitted maximal effect; % of control where 0% means no effect; nearly all actives have a fitted effect of over 60% in size
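GFP-positive cell count by laser-scanning cytometry (objects 20–120 um) after 30 h, 37 C compound exposure of murine LDR cells; reporter is CMV-GFP integrated at a silenced locus, inducible by HDAC or DNMT inhibitors.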
MBNL1 CUG block = inhibitors of human MBNL1 binding to CUG repeat RNA; Q9NR56; TR-FRET MBNL1-His/biotin-(CUG)12 binding, 665/545 ratio; Potency, µM (highest dose often 57.5 µM), for the others: at the highest dose activity change, negative = inhibition, usual class: inhibitors; hit rate 0.036% among 280,000; active means well fitted inhibition curve with a large enough effect in the signal ratio, with a control signal flat, not every such curve was filed as active; inconclusive means small, poorly fitted or top-dose-only effect, or effect the other way, or a change in a side signal; inactive means no such curve, though single readings can be large or run the other way; the % refers to the signal ratio; further: potency means the concentration at half of the fitted maximal effect; on the % scale 0 is the no-effect control and ±100 the full control effect
Target sequence (Q9NR56 whole entry, looked up): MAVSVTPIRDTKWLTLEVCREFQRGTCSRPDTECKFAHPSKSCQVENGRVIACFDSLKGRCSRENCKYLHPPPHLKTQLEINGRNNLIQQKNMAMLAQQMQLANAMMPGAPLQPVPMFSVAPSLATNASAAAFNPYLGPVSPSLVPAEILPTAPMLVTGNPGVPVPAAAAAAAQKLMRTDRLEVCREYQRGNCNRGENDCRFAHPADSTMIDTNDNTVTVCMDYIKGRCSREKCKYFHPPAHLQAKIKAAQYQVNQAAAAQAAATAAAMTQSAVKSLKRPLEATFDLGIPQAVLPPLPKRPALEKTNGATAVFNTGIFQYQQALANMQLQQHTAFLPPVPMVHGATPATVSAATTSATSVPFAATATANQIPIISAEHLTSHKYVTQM
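Ratiometric TR-FRET (665 over 545 nm, excitation 340 nm) tracks disruption of MBNL1-His/biotin-(CUG)12 complex after 60 min at room temperature, with compounds at 92 nM to 58 uM final.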
* hit, by the source's call; ? = inconclusive; . = no result given. Unless noted, the call rests on the fitted dose curve; in most records, active means well fitted curve in the direction sought with a large enough effect; inconclusive means small, poorly fitted or top-dose-only effect, or another doubt; inactive means no such curve, though single readings can be large; an effect the other way counts as inactive or inconclusive.

SMILES | IL2 activator | TRHR enhancer | TRHR agonist | CBFb-RUNX1 inh | Epigenetic derep | MBNL1 CUG block
Cc1cc(C)cc(OCCn2ccnc2)c1 | 3.2 | 35.1* | 0.0 | . | . | -3.8%
CCOc1ccc(C(=O)N2CCCCC2CCN2CCOCC2)cc1 (stereo unspecified) | . | -2.0 | -0.1 | . | -3.7% | .
CCc1ccc2nc3n[nH]c(N)c3cc2c1 | -2.5 | 6.3 | -0.9 | -1.2% | -2.9% | ?
CCc1cccc(NC(=O)Cn2c(C(=O)OC)cc3occc32)c1 | . | 36.5* | 0.0 | . | 0.0% | .
Cc1ccc(/C=C2\CCC3=C2OC(N)=C(C#N)C3c2ccc(C)cc2)cc1 (stereo unspecified) | 26.0 | 15.1 | 68.3* | 0.2% | 11.2µM* | 7.4%
Cc1ccc(C(=O)n2nc(C)c(S(=O)(=O)N3CCCCCC3)c2C)cc1C | . | 34.9* | 0.1 | . | -1.7% | .
COc1ccc(NC(=O)c2sc3nc(C(F)(F)F)cc(C)c3c2N)cc1OC | . | 17.0 | -0.5 | . | 14.1µM* | .
CN1CCN(C(=O)Nc2ccccc2)CC1 | 1.1 | -1.8 | 0.9 | 7.3% | 1.6% | 2.2%
COc1cccc(Cn2c(=O)n(CC3CCC(C(=O)N4CCOCC4)CC3)c(=O)c3sccc32)c1 (stereo unspecified) | . | 2.1 | -0.4 | . | 1.1% | .
CCCCN(C)CCCNC(=O)c1cc(=O)[nH]c2ccc(S(=O)(=O)N3CCCCC3)cc12 | . | 53.3* | 0.1 | . | 1.8% | .
Cc1ccc(C(=O)NC(=S)NNC(=O)c2ccccc2)cc1 | 0.6 | -3.2 | 30.6* | . | . | 4.0%
CCCOc1ccc(C(=O)NC(=S)NNC(=O)c2c(-c3ccccc3)noc2C)cc1 | 5.1 | -7.4 | 47.9* | -23.0% | -1.0% | 1.1%
COc1cccc(CNc2nc3c(-c4cccc(C)c4)nnn3c3ccccc23)c1 | . | -1.6 | 0.7 | . | 5.0% | .
CCN(Cc1ccccc1)S(=O)(=O)c1ccc(F)c(C(=O)Nc2cc(C(F)(F)F)ccc2Cl)c1 | . | -4.2 | 1.9 | . | 3.5% | .
Cc1ccccc1N(C(=O)c1snc(C(N)=O)c1N)C(C(=O)NCC1CCCO1)c1ccc(N(C)C)cc1 (stereo unspecified) | 1.5 | 4.8 | 0.1 | . | . | -2.6%
O=C(NCc1ccccc1)C(=O)NCC(c1cccs1)S(=O)(=O)c1ccccc1 (stereo unspecified) | . | -1.6 | -0.2 | . | 1.4% | .
CCOC(=O)C(NCCc1ccccc1F)(NC(=O)CC)C(F)(F)F (stereo unspecified) | -1.9 | 34.3* | -3.7 | -29.1% | 1.0% | -21.0%
O=C(Nc1cccc(C(=O)OCc2cc(=O)n3nc(C4CC4)sc3n2)c1)c1cccc(Cl)c1 | . | -0.5 | -0.5 | . | 15.8µM* | .
CCOC(=O)COc1ccc(CC)cc1C(=O)c1ccn2nc(-c3ccc(F)cc3)cc2n1 | . | 1.2 | -0.7 | . | 4.3% | .
CCOc1ccccc1NC(=O)Cn1c(=O)n(C(C)C)c(=O)c2oc3ccccc3c21 | . | 8.9 | -0.1 | . | 4.2% | .
Cc1cc2c(s1)c1cnn(Cc3ccc(F)c(F)c3)c(=O)c1n2C | . | 0.7 | -0.1 | . | . | .
COc1cc(C(=O)Nc2cccc(-c3nncn3C)c2)cc(OC)c1OC | -0.6 | 33.9* | -0.2 | 4.5% | 0.0% | 3.2%
Cc1ccc(-n2c(C)cc(/C=C3\NC(=O)NC3=O)c2C)c(C)c1 | 67.4* | 1.8 | -1.3 | -27.1% | 3.2% | ?
COc1ccccc1N1CCN(c2ccc(-c3nc(-c4ccccc4)no3)cc2[N+](=O)[O-])CC1 | . | -4.8 | -0.5 | . | -3.3% | .
CCN1/C(=C2\SC(=S)N(Cc3ccccc3)C2=O)Sc2ccccc21 | 0.2 | -9.5 | 1.2 | 0.8% | 12.6µM* | -4.4%
O=c1c2ccccc2c(C=Nc2ccccc2O)c(O)n1-c1nccs1 | 63.6* | 2.2 | 4.6 | 4.6% | -1.1% | 5.8%
CSc1cccc(NC(=O)N2CCN(C)CC2)c1 | -2.1 | 36.5* | 0.4 | 10.5% | 0.0% | -14.7%
Cc1c2cnn(CC(=O)NCc3ccc(F)cc3)c(=O)c2c(C)n1Cc1ccccc1Cl | . | -3.7 | -1.2 | . | 3.2% | .
CCOc1ccc(-c2nnc(SCC(=O)NC3CCCCC3)nc2-c2ccc(OCC)c(OC)c2)cc1OC | . | -2.5 | -0.4 | . | -1.3% | .

Screens as filed in PubChem BioAssay.
